Bioassay records as filed in PubChem.
A selection: hits, their analogues and other compounds. The true share with any hit is near 4.5%.
TPT1 inh – C. albicans TPT1 enzyme inhibition | AID 1962 | recombinant caTPT1, FP RNA substrate dephosphorylation | 300,000 compounds, 0.81% hits | inhibition, % at 5 µM;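 active = inhibition above the mean of all tested compounds plus 3 SD, set per screening campaign, cut at about 24% in these data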
Rpn11 block – blocks the human proteasome subunit Rpn11. O00487. human 26S proteasome, Ub4-pepOG fluorescence polarization; 20S core pre-blocked with epoxomicin. inhibition, % at 20 µM. 360,000 compounds, 0.59% hits. AID 588493;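 active = inhibition at 20 µM, scaled to each plate's controls, above about 33%, limit read from the data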
dFosB activator – enhances mouse delta FosB homodimer DNA binding; P13346; purified delta FosB, TAMRA-CDK5 oligo fluorescence polarization; percent of positive-control signal above neutral wells; activation, % at 25 µM; 340,000 compounds, 0.99% hits; AID 493131;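 active = mean activation above about 17%, with every replicate also reaching it, limit read from the data, passing the limit was not always enough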
EBNA-1 inh – blocks EBNA-1 binding to DNA. EBNA-1 DNA binding, fluorescence polarization. inhibition, % at 14.8 µM. 300,000 compounds, 0.34% hits. AID 1950; in the data active = inhibition above about 28%
GRIN3A LBD mod – NR3A (human) ligand-binding domain modulation; NR3A LBD differential scanning fluorimetry, Tm shift; 0% = protein alone, 100% = glycine-bound protein; Tm shift relative to glycine control, % at 25 µM; 340,000 compounds, 2.5% hits; AID 1259313;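 active = melting temperature shift of at least 10% of the positive control shift, at one fixed dose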
ZTA DNA inh – counter-screen for EBNA-1 inhibitors: inhibitors of Epstein-Barr virus ZTA | P03206 | 320,000 compounds, 0.15% hits | ZTA-DNA binding, fluorescence polarization | inhibition, % at 11 µM; in the data active = inhibition above about 33%
Rpn11 inh conf – Rpn11 inhibition confirmation, single concentration; 1,900 compounds, 29% hits; purified human 26S proteasome, Ub4-pepOG fluorescence polarization; proteasome pretreated with epoxomicin; shares compounds with Rpn11 block; inhibition, % at 20 µM; AID 602318
MMP-2 inh – MMP-2 (human) inhibition counter-screen. shares compounds with Rpn11 block. recombinant MMP-2, FRET peptide cleavage fluorescence. inhibition, % at 20 µM. 1,900 compounds, 4% hits;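 note: human MMP-2 activated beforehand with APMA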
Target sequence (P08253 whole entry, looked up): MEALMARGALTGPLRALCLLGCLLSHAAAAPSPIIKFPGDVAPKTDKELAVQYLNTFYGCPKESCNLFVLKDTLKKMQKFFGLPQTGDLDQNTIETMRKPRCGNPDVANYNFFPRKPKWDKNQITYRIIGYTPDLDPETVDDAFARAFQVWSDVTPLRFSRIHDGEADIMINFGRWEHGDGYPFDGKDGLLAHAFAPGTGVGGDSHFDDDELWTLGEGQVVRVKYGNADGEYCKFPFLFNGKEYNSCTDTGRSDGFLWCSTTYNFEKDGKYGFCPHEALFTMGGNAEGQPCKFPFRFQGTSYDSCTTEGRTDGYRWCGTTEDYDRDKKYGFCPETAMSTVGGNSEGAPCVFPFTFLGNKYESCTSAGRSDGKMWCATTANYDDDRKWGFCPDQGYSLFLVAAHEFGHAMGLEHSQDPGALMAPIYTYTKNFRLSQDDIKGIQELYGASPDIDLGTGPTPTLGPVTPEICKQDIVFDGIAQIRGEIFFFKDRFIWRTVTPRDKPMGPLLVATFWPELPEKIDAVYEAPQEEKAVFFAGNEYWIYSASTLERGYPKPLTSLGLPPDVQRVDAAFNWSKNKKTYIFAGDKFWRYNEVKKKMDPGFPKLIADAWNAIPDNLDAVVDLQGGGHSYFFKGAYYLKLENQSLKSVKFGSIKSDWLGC
Thrombin inh – thrombin (bovine) inhibition counter-screen. inhibition, % at 20 µM. bovine thrombin cleavage of Ub4-pepOG, fluorescence polarization. AID 602333. 1,900 compounds, 13% hits. shares compounds with Rpn11 block;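 active = mean inhibition at least 40% at 20 µM, or signal 3 deviations below plate average, so some actives read negative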
Hits are given with their value; 0 = inactive; - = not tested or not shown; + = active, no number. Cut-off read from the data, not from the text of the source, unless noted: active = inhibition above about 40%; inactive = the rest.

SMILES	TPT1 inh	Rpn11 block	dFosB activator	EBNA-1 inh	GRIN3A LBD mod	ZTA DNA inh	Rpn11 inh conf	MMP-2 inh	Thrombin inh
O=C(CNCCc1ccccc1)N1CCc2ccccc2C1	0	0	0	0	0	0	-	-	-
CSc1nc2nccc(-c3ccc(-c4ccccc4)cc3)n2n1	0	60	0	0	0	0	0	0	0
CCOc1cc(/C=C2\SC(=S)N(NS(=O)(=O)c3ccccc3)C2=O)ccc1O	0	-	0	0	0	0	-	-	-
C[C@@H](NC(=O)c1ncn2c1c(=O)[nH]c1ccc(Br)cc12)c1ccccc1	-	+	-	-	-	-	0	0	0
COc1ccc(Br)cc1/C=c1\sc2nc(-c3ccco3)nn2c1=O	0	91	0	0	0	0	0	0	0
COC(=O)C(Cc1ccccc1)NC(=O)C(CC(C)C)NC(=O)OC(C)(C)C (stereo unspecified)	0	0	0	0	0	0	-	-	-
Cc1ccc(C(=O)O)cc1-c1ccc(C=C2C(=O)c3ccccc3C2=O)o1	30	99	0	0	10	0	0	0	0
CC(C)Oc1ccc(S(=O)(=O)N2CCOCC2)cc1NC(=O)C1=COCCO1	0	0	0	0	0	0	-	-	-
COc1ccccc1NC(=O)CCc1nc2sc3c(c2c(=O)[nH]1)CCCC3	0	44.5	0	0	-	0	67.1	0	0
COc1cccc(C(=O)NCC(=O)OCc2ccc(F)cc2Cl)c1	0	0	0	0	0	0	-	-	-
O=C(CN(C(=O)c1csnn1)c1cccc(Cl)c1)NCCc1ccccc1	0	0	0	0	0	0	-	-	-
COc1cc(/C=C2\C=CC(=O)O2)cc(OC)c1	0	38	0	0	0	0	0	0	0
C(=N\n1c2ccccc2c2ccccc21)/c1ccccc1	0	0	0	0	0	0	-	-	-
OCC[C@@H]1C[C@@H](O)[C@H](O)[C@@]2(CCc3ccccc3CO2)O1	0	0	0	0	0	0	-	-	-
CCc1c(O)nc(SCC(=O)Nc2ccc(Cl)cc2)n(-c2ccccc2)c1=O	-	0	-	-	-	-	-	-	-
CCOC(=O)c1cc(OCC)c2c(ccc3ccccc32)n1	-	0	-	-	-	-	-	-	-
Cc1[nH]nc2c1C(c1ccc(-c3ccccc3C#N)o1)C(C#N)=C(N)O2 (stereo unspecified)	0	0	0	0	0	0	-	-	-
CCc1ccc(OCC(=O)NNC(=O)CSc2ncnc3sc(C)c(C)c23)cc1	0	60.2	0	0	0	0	0	0	0
COc1cccc(C(=O)Nc2cccc(-c3ccccc3)c2)c1	0	49	0	0	0	0	0	0	0
Cc1ccc(/C=c2/sc3nnc(-c4ccccc4Cl)n3c2=O)o1	0	0	0	0	0	0	-	-	-
O=C(Nc1cccc(NC(=O)c2cccs2)c1)c1ccc2c(c1)OCO2	0	0	0	0	0	0	-	-	-
COc1ccc(S(=O)(=O)N2CCCCC2)cc1NC(=O)Cc1cccc(C(F)(F)F)c1	-	0	0	-	0	-	-	-	-
O=C(Cn1cc(COc2ccc(Br)cc2)nn1)c1ccc(O)cc1	-	0	0	-	0	-	-	-	-
O=C(Nc1cccc(F)c1)C1CC(=O)N(c2ccc(Br)cc2)C1 (stereo unspecified)	0	0	0	0	0	0	-	-	-
COC1=C/C(=C/c2c(N)n3nc(CC(=O)N4CCCCC4)sc3nc2=O)C=CC1=O	0	51	0	0	0	0	0	0	52
SMILES	TPT1 inh	Rpn11 block	dFosB activator	EBNA-1 inh	GRIN3A LBD mod	ZTA DNA inh	Rpn11 inh conf	MMP-2 inh	Thrombin inh
O=C(COc1ccc(F)cc1)NN1C(=O)CSC1=S	0	67	0	0	0	0	0	0	0
COc1cc(-c2noc(CCC(=O)Nc3cccnc3)n2)cc(OC)c1OC	0	36	0	0	0	0	0	0	0
CC(=O)c1cccc(NC(=O)C2CC(=O)N(c3cccc(C)c3C)C2)c1 (stereo unspecified)	0	93	0	0	0	0	0	0	0
O=C(CCNS(=O)(=O)c1cccs1)NCc1cccs1	0	110	0	0	0	0	0	0	0
CCc1ccc2[nH]c(=O)c(CN(Cc3ccccc3OC)Cc3nnnn3Cc3ccco3)cc2c1	0	45	0	0	0	0	0	0	0
O=C(NNc1ccccc1[N+](=O)[O-])Nc1ccccc1	0	0	0	0	0	0	-	-	-
Cc1ccc(O)c(C(=O)c2cnn(C(=O)c3cccc(S(=O)(=O)N(C)C)c3)c2)c1	-	0	0	-	0	-	-	-	-
Cc1cc2c(=O)n(Cc3ccco3)c(SCC(=O)c3ccc(Cl)s3)nc2s1	0	40.3	0	0	0	0	0	0	0
Oc1ccc(CN2CCCc3ccccc32)c2cccnc12	0	44	0	0	0	0	0	0	0
COc1ccc(CCNC(=O)CN(C2CCCCC2)S(C)(=O)=O)cc1	0	114	0	0	0	0	0	0	0
Cc1ccc(C)c2[nH]c(=O)c(CN(Cc3ccco3)C(=S)NCC3CCCO3)cc12 (stereo unspecified)	0	0	0	0	0	0	-	-	-
O=C(Cc1ccccc1)Nc1ccc(NC(=O)c2ccc(Br)cc2)cc1	0	0	0	0	0	0	-	-	-
CC(C)Cc1ccc(C(C)C(=O)Nc2ccccc2O)cc1 (stereo unspecified)	0	0	0	0	0	0	-	-	-
CS(=O)(=O)C1=NSC2=NC(=O)/C(=C\c3ccc(OC(=O)c4ccco4)c(Br)c3)C(=N)N21	0	71	0	0	0	0	0	0	0
CCOc1ccc(NC(=O)c2ccc(NC(=O)c3cn4c5c(c(N6CCN(C)CC6)c(F)cc5c3=O)OCC4C)cc2)cc1 (stereo unspecified)	0	46	0	0	0	0	0	0	0
CCN(CC)c1ccc(/C=C2\C(=O)N(c3nnc(C)c(=O)[nH]3)N=C2C)cc1	43	44	0	0	0	0	49	0	0
CCOCC(=O)Nc1nc2ccc(C)cc2s1	0	0	0	0	0	0	-	-	-
CCc1cccc(NC(=O)CCc2nc3sc4c(c3c(=O)[nH]2)CCCC4)c1	0	46.9	0	0	0	0	0	0	45.4
